TROY NFkB inh – blocks TROY-dependent signaling in reporter cells; Q293 LMP1-TROYcd NF-kB luciferase reporter, 4 h; inhibition, % at 10 µM; 360,000 compounds, 0.98% hits; AID 1347056;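 active = compounds whose plate-normalised and pattern-corrected inhibition of the luciferase reporter signal at the single screening dose is 50% or more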
HIF-2a block – HIF-2a inhibition | inhibition, % at 18.8 µM | AID 624352 | 360,000 compounds, 0.72% hits | 786-0 RCC cells HIF-2a reporter, luciferase luminescence, overnight;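 active = inhibition of the luminescence signal of 40% or more relative to plate controls, in a single-dose primary screen at 18.75 µM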
CF NFkB block – cystic fibrosis NF-kB activation inhibition. KKLEB NF-kB-GFP reporter, PAF-induced, GFP fluorescence overnight. inhibition, % at 5 µM. 360,000 compounds, 0.86% hits. AID 588850;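 active = at least 50% inhibition at 5 µM, scaled per plate between neutral and stimulator controls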;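 also: PAF is a Pseudomonas aeruginosa culture filtrate used as stimulus; plate controls were PAF-stimulated DMSO wells for no effect and unstimulated DMSO wells for full effect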
TWEAK-Fn14 inh – blocks TWEAK-Fn14 interaction in a reporter cell assay; inhibition, % at 10 µM; TWEAK-stimulated Fn14 reporter cells, luciferase luminescence, 8 h; 360,000 compounds, 2% hits; AID 1159606; in the data active = inhibition above about 50%
Peg3 promoter – Peg3 promoter activity inhibition | HeLa PEG-Prom luciferase reporter, luminescence, overnight | AID 588405 | inhibition, % at 20 µM | 360,000 compounds, 1.7% hits;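 active = inhibition of at least 50% at 20 µM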
KKLEB tox – counter-screen for CF NF-kB inhibitors: cytotoxicity | 360,000 compounds, 0.36% hits | KKLEB CF airway cells viability, ATPlite luminescence, overnight; active compounds read low; cells stimulated with P. aeruginosa culture filtrate | activity change (cytotoxicity), % at 5 µM;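 active = corrected activity change at or below -50% at 5 µM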
An asterisk follows results filed as active; . = not tested or not shown. An excerpt weighted towards active compounds, which were near 3.9% of everything screened.

SMILES	TROY NFkB inh	HIF-2a block	CF NFkB block	TWEAK-Fn14 inh	Peg3 promoter	KKLEB tox
O=C(NC(Nc1ncc(S(=O)(=O)c2ccc([N+](=O)[O-])cc2)s1)(C(F)(F)F)C(F)(F)F)c1ccc(Cl)cc1	53.0*	-2.9	49.5	46.9	41.9	-55.2*
Cc1cc(C(=O)COC(=O)c2cccnc2Cl)c(C)n1C	4.0	-180.6	11.9	75.8*	-30.1	-24.0
C/C(=N\NC(=O)c1ccc(N/N=C(\C)c2ccncc2)cc1)c1ccncc1	30.7	-1.3	39.6	41.1	11.5	-20.7
Cc1ccc2oc(-c3cccc(N)c3)nc2c1	2.5	-69.6	-48.2	51.0*	-100.3	-1.1
O=C1c2ccccc2C(=O)c2c1cccc2N1CCCC1	-41.2	-58.3	-15.9	15.4	-11.2	2.4
Cc1ccc(N=Cc2cc(Cc3ccccc3Cl)cc([N+](=O)[O-])c2O)c(O)c1	46.3	-31.6	73.3*	16.2	-40.5	6.1
CC(C)(C)NS(=O)(=O)c1cc(C(=O)Nc2sccc2C#N)ccc1Cl	39.5	-67.0	8.6	51.5*	-23.7	-6.1
N#CC1=C(N)Oc2cc(O)c(C=Nc3ccccc3)cc2C1c1ccccc1 (centres undefined)	-61.9	30.7	41.4	-6.8	-12.4	15.8
CCN(CC)CCNC(=O)c1ccc(NC(=O)c2cn(-c3ccccc3)nc2-c2cccs2)cc1	-39.0	-77.9	-14.3	-28.4	106.4*	-12.9
Cc1cccc(NC(=S)N=Nc2c(O)[nH]c3ccccc23)c1	-46.0	-73.1	18.9	82.6*	-18.8	6.5
CC(SCc1ccccc1)C(=O)Nc1ccc(F)cc1 (centres undefined)	3.7	-41.7	5.6	-0.9	-23.9	10.5
COc1ccc(OC)c2[nH]c(C(=O)N/N=C/c3ccccc3O)cc12	8.1	3.2	-1.7	13.5	63.4*	-19.7
CCOC(=O)C1CCN(C(=O)C2(NC(=O)NC3CCCCC3)CCCCC2)CC1	-14.7	13.3	4.6	3.5	63.7*	3.8
CCOc1ccc2nc(NC(=O)CN3CCC(n4nnc5cc(C(F)(F)F)ccc54)CC3)sc2c1	-1.9	4.5	0.6	8.8	28.1	-15.7
Cc1ccc(C(=O)NNC(=O)CSc2nnc3c(n2)[nH]c2ccc(F)cc23)cc1	-22.8	4.7	-16.2	-8.3	55.1*	-5.7
OC(c1cc(C(F)(F)F)nc2c(C(F)(F)F)cccc12)C1CCCCN1 (centres undefined)	-9.2	17.9	29.3	27.1	93.5*	-19.7
Cc1cc(C(=O)COC(=O)c2ccc3c(c2)OCO3)c(C)n1CC1CCCO1 (centres undefined)	76.6*	-35.0	6.1	58.3*	-135.2	-0.4
COC(=O)c1ccc(O)cc1	13.8	3.1	-12.6	4.4	5.7	-14.6
COc1cc(NC(=O)c2ccccc2)ccc1NC(=O)c1cc2ccccc2o1	-15.5	-3.8	26.6	-6.9	28.6	-15.4
O=C(Nc1nc(-c2ccccc2)cs1)c1ccccc1NS(=O)(=O)c1ccc(F)cc1	49.5	-8.8	47.7	88.0*	40.3	-37.0
COC(=O)c1c(F)c(F)c(NCCO)c(F)c1F	-3.5	-6.4	3.1	11.7	12.4	6.6
COc1cccc(C(=O)Nn2c(-c3cccs3)nc3ccccc3c2=O)c1OC	1.5	11.1	-10.0	7.2	21.9	-19.5
O=C(Nc1ccc2c(c1)OCCO2)C1CCCN(S(=O)(=O)Cc2ccccc2)C1 (centres undefined)	24.0	-42.6	-12.4	54.2*	-68.6	7.2
Nc1nc(Nc2ccccc2)nc(NC2CCCCC2)c1[N+](=O)[O-]	73.9*	-19.6	20.6	32.5	41.4	6.0
OCCCCNCc1ccc(OCc2ccc(Cl)cc2Cl)cc1	-19.2	-22.8	23.0	-19.4	99.7*	-15.1
SMILES	TROY NFkB inh	HIF-2a block	CF NFkB block	TWEAK-Fn14 inh	Peg3 promoter	KKLEB tox
COc1cccc(CNC(=O)CCNC(=O)N2CC(=O)Nc3ccccc32)c1	10.1	12.6	30.9	-1.3	-9.4	-20.8
O=C(CN(C(=O)CNS(=O)(=O)c1ccc(F)cc1)c1cccc(F)c1)NCC1CCCO1 (centres undefined)	10.4	12.1	-5.1	-11.5	13.6	2.8
O=S(=O)(Nc1nc2ccccc2nc1N1CCc2ccccc2C1)c1ccc(Br)cc1	13.5	-6.2	-40.1	78.1*	-29.5	-7.7
O=C(/C=C/c1cnc2ccccc2n1)NC12CC3CC(CC(C3)C1)C2	70.5*	-63.7	4.4	72.7*	-131.0	-10.0
CCc1nnc(NS(=O)(=O)c2ccc(NC(=O)c3cccc(Cl)c3)cc2)s1	6.2	13.8	3.6	6.8	12.5	0.0
Cc1ccsc1C1C(C#N)=C(N)Oc2n[nH]c(C)c21 (centres undefined)	6.1	18.1	-2.7	61.1*	33.0	6.3
COc1ccc(N2C(=O)CC2(/C=C/c2ccccc2OC)C(=O)NC2CCCC2)cc1 (centres undefined)	2.4	9.6	-1.3	9.1	11.0	-0.8
CCN1CCN(C(=O)NC2CC(=O)N(c3ccc(OC)cc3)C2)CC1 (centres undefined)	-26.1	-18.4	11.5	-1.9	-81.8	2.6
CCOC(=O)c1c(C)[nH]c(C)c1C(=O)CSc1nncs1	-17.8	19.3	-2.3	16.5	22.2	4.6
CC1CCCC(C)N1CCCNC(=O)c1cc2c(s1)-c1ccccc1OC2 (centres undefined)	-21.2	-7.8	10.0	-24.4	79.0*	-23.1
O=C(Nc1ccc2c(c1)OCO2)C1CC(=O)N(c2ccc3c(c2)OCCO3)C1 (centres undefined)	2.8	-7.2	17.9	30.5	8.5	-16.0
Cc1cccc(NC(=O)c2ccc(C)c(S(=O)(=O)N3CCCCC3)c2)n1	-23.1	-87.9	0.6	-13.1	-86.0	-14.7
O=C(NC(c1ccc(F)cc1)c1ccc2ccccc2n1)C1CCN(CCOc2ccc(Cl)cc2)CC1 (centres undefined)	22.3	-11.2	4.6	6.3	95.7*	-19.2
CCCCN(CC)c1nc(-c2ccncc2)nc2ccccc12	26.1	25.0	33.8	56.9*	31.9	-14.5
O=C1N=C(N2CCC(Cc3ccccc3)CC2)S/C1=C/c1cn[nH]c1-c1ccccc1	47.3	0.9	17.7	76.8*	41.4	-14.5
COc1ccc(CC(N)c2csc(Nc3ccc(C(=O)c4ccccc4)cc3)n2)cc1 (centres undefined)	27.7	-40.8	27.6	-9.3	65.7*	-24.5
COc1cc(C2c3cc4c(cc3C(O)C3COCC23)OCO4)cc(OC)c1OC (centres undefined)	5.8	12.2	17.6	1.2	10.3	-12.1
O=C1C=C(N2CCCCC2)c2ccccc2C1=O	-1.3	46.4*	100.4*	14.2	100.0*	-77.1*
COc1ccc(/C=N/NC(=O)c2ccc(-c3ccccc3)cc2)cc1O	7.3	4.6	28.2	10.6	-8.7	8.7

Screens (PubChem)
